We go through 100 compounds from PubChem BioAssay AID504333 (National Center for Advancing Translational Sciences (NCATS), 2011).

Molecules are shown by their SMILES. In all, about 360,000 compounds went through this assay and about 16,000 (4.4%) were called active. A call without a number means that no potency is given here. Not shown: some 9% with an inconclusive outcome. Calls come from the whole dose curve; as a rule, active = well fitted inhibition curve with a large enough effect; inconclusive = small, poorly fitted or top-dose-only effect; inactive = no such curve, though single readings can be large or run the other way. Many of the other results were omitted from the sample, so actives are more common in it than they were.
Potency is the fitted concentration of half-maximal effect.

Sequence of Bromodomain adjacent to zinc finger domain protein 2B (Homo sapiens) (Q9UIF8 whole entry, looked up, the tested form may be a part): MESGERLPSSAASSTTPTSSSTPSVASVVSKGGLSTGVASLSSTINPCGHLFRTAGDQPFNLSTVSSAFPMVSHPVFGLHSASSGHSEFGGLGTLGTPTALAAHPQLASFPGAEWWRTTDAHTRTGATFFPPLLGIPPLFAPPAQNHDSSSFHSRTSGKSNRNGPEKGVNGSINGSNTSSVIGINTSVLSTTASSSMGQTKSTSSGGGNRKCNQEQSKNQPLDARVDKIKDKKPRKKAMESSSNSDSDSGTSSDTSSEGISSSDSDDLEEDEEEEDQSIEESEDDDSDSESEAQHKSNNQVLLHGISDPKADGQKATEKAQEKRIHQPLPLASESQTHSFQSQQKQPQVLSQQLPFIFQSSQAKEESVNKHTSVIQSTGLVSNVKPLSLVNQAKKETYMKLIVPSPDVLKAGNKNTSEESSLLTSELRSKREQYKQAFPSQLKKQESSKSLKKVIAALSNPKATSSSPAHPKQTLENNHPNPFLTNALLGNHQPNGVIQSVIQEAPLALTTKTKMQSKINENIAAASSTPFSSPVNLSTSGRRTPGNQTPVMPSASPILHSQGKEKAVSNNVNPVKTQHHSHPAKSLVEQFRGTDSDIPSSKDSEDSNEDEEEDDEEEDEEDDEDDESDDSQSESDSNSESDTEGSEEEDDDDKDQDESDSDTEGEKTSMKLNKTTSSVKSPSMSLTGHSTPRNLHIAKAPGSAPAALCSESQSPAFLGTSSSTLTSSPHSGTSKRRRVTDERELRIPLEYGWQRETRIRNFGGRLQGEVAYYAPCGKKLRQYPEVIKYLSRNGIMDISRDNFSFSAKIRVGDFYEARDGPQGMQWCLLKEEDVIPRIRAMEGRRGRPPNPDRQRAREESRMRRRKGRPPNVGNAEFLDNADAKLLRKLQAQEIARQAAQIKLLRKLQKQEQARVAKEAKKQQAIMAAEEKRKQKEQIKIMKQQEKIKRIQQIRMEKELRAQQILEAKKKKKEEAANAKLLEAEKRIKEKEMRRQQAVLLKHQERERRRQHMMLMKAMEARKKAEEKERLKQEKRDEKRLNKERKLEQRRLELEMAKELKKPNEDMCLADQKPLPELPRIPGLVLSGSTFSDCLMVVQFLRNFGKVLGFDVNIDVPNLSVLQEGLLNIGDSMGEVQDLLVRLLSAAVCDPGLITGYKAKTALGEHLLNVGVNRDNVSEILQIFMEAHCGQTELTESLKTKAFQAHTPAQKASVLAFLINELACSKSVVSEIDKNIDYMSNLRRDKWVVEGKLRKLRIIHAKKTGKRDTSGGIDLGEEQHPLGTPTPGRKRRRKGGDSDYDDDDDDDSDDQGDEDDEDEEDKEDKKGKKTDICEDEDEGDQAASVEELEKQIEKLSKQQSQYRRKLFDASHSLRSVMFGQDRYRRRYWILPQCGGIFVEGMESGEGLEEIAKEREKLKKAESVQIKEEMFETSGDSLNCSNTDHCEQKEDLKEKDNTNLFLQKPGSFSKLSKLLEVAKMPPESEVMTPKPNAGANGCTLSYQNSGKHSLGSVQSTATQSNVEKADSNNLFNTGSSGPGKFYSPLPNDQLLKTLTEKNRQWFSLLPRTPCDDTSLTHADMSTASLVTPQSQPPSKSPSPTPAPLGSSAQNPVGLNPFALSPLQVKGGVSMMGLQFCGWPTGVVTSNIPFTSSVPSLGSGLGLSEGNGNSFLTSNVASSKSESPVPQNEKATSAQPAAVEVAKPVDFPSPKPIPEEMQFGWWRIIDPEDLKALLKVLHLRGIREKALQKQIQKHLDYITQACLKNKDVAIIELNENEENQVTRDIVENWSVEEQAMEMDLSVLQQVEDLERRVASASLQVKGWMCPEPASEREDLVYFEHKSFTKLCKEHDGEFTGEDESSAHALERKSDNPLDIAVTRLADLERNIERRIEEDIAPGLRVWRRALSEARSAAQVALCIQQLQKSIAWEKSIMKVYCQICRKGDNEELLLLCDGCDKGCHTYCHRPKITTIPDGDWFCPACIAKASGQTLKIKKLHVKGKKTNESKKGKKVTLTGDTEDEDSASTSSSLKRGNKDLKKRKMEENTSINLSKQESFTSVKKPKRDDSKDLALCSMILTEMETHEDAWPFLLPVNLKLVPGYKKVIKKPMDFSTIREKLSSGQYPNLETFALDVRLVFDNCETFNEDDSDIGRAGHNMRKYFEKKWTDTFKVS

The target of the test is Bromodomain adjacent to zinc finger domain protein 2B (Homo sapiens) (UniProt Q9UIF8). In words: qHTS Assay for Inhibitors of BAZ2B. Note: nearly all actives have a fitted effect of over 60% in size. The following applies: AlphaScreen BAZ2B-H3K14Ac peptide displacement; series mostly up to 114 µM. An outline of the steps:
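AlphaScreen displacement of biotin-H3(5-23)K14Ac peptide (50 nM final) from BAZ2B (50 nM final) in PBS pH 7.4, 0.01% Tween-20; complex preformed 30 min RT, then compounds (top 110 uM) 30 min RT, beads 20 min dark.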
A general note: qHTS replaces the single test concentration by a dilution series.
Regarding `COc1ccccc1CNC(=O)c1ccc(-n2c(C)cc3c2CCCC3)cc1`, the Potency entry is “inactive”.

In the case of `COc1ccc(-c2cc(C(F)(F)F)nc(SCC(=O)N(C)Cc3ccccc3)n2)cc1OC`, the Potency entry is “inactive”.

Consider `COC/C=C/C1=CC2=CC(=O)C(C)(OC(=O)CCC(=O)OC)C(=O)C2=CO1` (stereo not given), for which the Potency was 50.1 µM (active).

With `CCOc1ccccc1NC(=O)CN1CCN(S(=O)(=O)c2ccc(Br)cc2)CC1`, the Potency entry is “inactive”.

As to `O=C(Nc1nnc(C2CC2)s1)c1cc(Cl)sc1Cl`, the Potency result was “inactive”.

On to `Cc1cccc2nc(-c3ccc(Cl)s3)c(Nc3ccc4c(c3)OCCO4)n12`, for which the Potency is 12.6 µM (active).

For the compound `Cc1cccn2c(=O)c(C=O)c(Nc3ccc(S(N)(=O)=O)cc3)nc12`, the Potency entry was “inactive”.

For `CCc1ccc(CN(Cc2ccco2)C(=O)c2ccccc2Cl)cc1`, the Potency entry was “inactive”.

For `COc1cccc(N2CCN(S(=O)(=O)c3cc(Br)cc4c3N(C(=O)C3CC3)CC4)CC2)c1`, the Potency result is “inactive”.

`O=[N+]([O-])C(=c1ccc2c(c1)N1C3=C(CCCC3)CC3CCCCC31N=2)[N+](=O)[O-]` (stereo not given): the Potency was 44.7 µM (active).

In the case of `N#Cc1c(NC(=O)CSc2nc3ccccc3c(=O)n2Cc2ccco2)sc2c1CCCC2`, the Potency result was “inactive”.

As for `COc1cc(Cl)c(S(=O)(=O)N2CCN(Cc3ccc4c(c3)OCO4)CC2)cc1Cl`, the Potency result is “inactive”.

In the case of `Cc1c(Cl)cccc1NC(=O)C1CCCN(C(=O)c2cnn(-c3ccccc3)c2-n2cccc2)C1` (stereo not given), the Potency entry was “inactive”.

For the compound `Cc1ccc(SCC(=O)Nc2ccc3oc(-c4ccccc4F)nc3c2)cc1`, the Potency result was “inactive”.

`CC(=O)Nc1ccc(NC(=O)CCCc2nc(-c3ccc(C(C)(C)C)cc3)no2)cc1`: the Potency result is “inactive”.

With `NC(=O)NC(CC(=O)NNC(=O)c1ccccn1)c1ccc(Cl)cc1` (stereo not given), the Potency entry is “inactive”.

As for `CCOC(=O)c1cccc(NS(=O)(=O)c2cc(-c3cnc(C)o3)ccc2OC)c1`, the Potency result is “inactive”.

`CCOC(=O)C1CCN(c2nc3c(S(=O)(=O)c4ccc(CC)cc4)nnn3c3ccc(Cl)cc23)CC1`: the Potency entry was “inactive”.

As to `CCC(=O)N1c2ccccc2CC1C(=O)N1CCN(c2ccccc2)CC1` (stereo not given), the Potency result is “inactive”.

As for `CCCOc1ccccc1C1CC(=O)Nc2cc3c(cc21)OCO3` (stereo not given), the Potency is 28.2 µM (active).

Regarding `O=C1CC(c2ccccc2)=NN1c1ccc([N+](=O)[O-])cc1`, the Potency is 25.1 µM (active).

On to `O=C1N=C(N2CCCC2)S/C1=C\c1cccc(Br)c1`, for which the Potency result is “inactive”.

Take `Clc1cccc(-n2ncc3c(NCCc4ccccc4)ncnc32)c1`: the Potency result was “inactive”.

Regarding `COc1ccccc1CN1CCN(Cc2cc(OC)c(OC)cc2OC)CC1`, the Potency was 50.1 µM (active).

Consider `O=C(Cn1c(=O)n(-c2ccc(F)cc2)c(=O)c2sccc21)Nc1cccc(C(F)(F)F)c1`, for which the Potency result was “inactive”.

As to `Cc1cccc(Cn2c(CN3CCC(C(=O)NCc4ccccc4Cl)CC3)cc3ccccc32)c1`, the Potency entry was “inactive”.

For the compound `COc1ccc(OC)c2sc(N3CCN(C(=O)C4COc5ccccc5O4)CC3)nc12` (stereo not given), the Potency entry is “inactive”.

For `Cc1ccc(NC(=O)c2ccc(CN3CC(=O)N4CCCCC4C3=O)cc2)c(Cl)c1` (stereo not given), the Potency result was “inactive”.

For `Cn1c(=O)oc2cc(S(=O)(=O)CCC(=O)NCCc3ccc(Cl)cc3)ccc21`, the Potency result is “inactive”.

Regarding `CCCCn1c(=O)c(CCC(=O)OCC(=O)Nc2ccc(C)c(Cl)c2)nc2ccccc21`, the Potency entry was “inactive”.

On to `CCOC(=O)c1cc(NC(=O)c2ccc(F)cc2)c(=O)n2c1oc1ccccc12`, for which the Potency result is “inactive”.

In the case of `O=C(CC1N=C2c3ccccc3N=C(SCc3ccccc3Cl)N2C1=O)NCc1ccco1` (stereo not given), the Potency was 50.1 µM (active).

Consider `COCCNC(=S)N1CCC(NC(=O)C23CC4CC(CC(C4)C2)C3)CC1`, for which the Potency result is “inactive”.

As for `Cc1cccc(CC(=O)Nc2cccc(-c3cn4cccnc4n3)c2)c1`, the Potency entry is “inactive”.

For `COc1cccc(CNC(=O)CCc2nc(-c3ccc(C)cc3)no2)c1`, the Potency result was “inactive”.

Turning to `Cc1cccc(C)c1NC(=O)CNC(=O)c1ccc2c(c1)OCCO2`, the Potency entry was “inactive”.

In the case of `CCOC(=O)Nc1ccc2c(c1)N(C(=O)CN1CCN3CCCC3C1)c1ccccc1CC2` (stereo not given), the Potency is 70.8 µM (active).

As to `CSc1nnc(NC(=O)c2nc(S(=O)(=O)Cc3ccc(C)cc3)ncc2Cl)s1`, the Potency was 56.2 µM (active).

Turning to `O=S(=O)(NCC(c1ccco1)N1CCOCC1)c1cc(F)ccc1F` (stereo not given), the Potency entry is “inactive”.

With `Cc1cc2nn(-c3ccc(Cl)cc3)nc2cc1NC(=O)C(C)C`, the Potency result is “inactive”.

Consider `Cc1ccc(Nc2ccc3cc(S(=O)(=O)N4CCCCC4)ccc3n2)cc1F`, for which the Potency entry was “inactive”.

For `O=C(COc1ccc(/C=N/NS(=O)(=O)c2ccccc2)cc1)NCCc1ccccc1`, the Potency result was “inactive”.

As for `Cc1cc(C(=O)OCC(=O)NCc2ccco2)c(C)n1-c1ccccc1`, the Potency entry was “inactive”.

With `O=C(C1CC1)N1CCc2cc(Br)cc(S(=O)(=O)N3CCN(c4ccccc4F)CC3)c21`, the Potency entry was “inactive”.

On to `Cc1cc(N2CCN(S(=O)(=O)c3ccc(C)c(C)c3)CC2)c2ccccc2n1`, for which the Potency entry was “inactive”.

Consider `O=c1c2cccnc2n(Cc2cccc(F)c2)c(=O)n1Cc1ccccc1Cl`, for which the Potency result was “inactive”.

`COc1ccc2c(c1OC)C(=O)c1ccccc1C2=O`: the Potency result was “inactive”.

For `CCCNC(=S)N1CCC(NC(=O)c2ccc(OC)cc2)CC1`, the Potency result is “inactive”.

As for `CSc1ccc(/C=N/NC(=O)c2cccc(Cl)c2)cc1`, the Potency entry is “inactive”.

Consider `COc1cccc(Cn2c(CNS(=O)(=O)c3ccc(Cl)s3)nc3cccnc32)c1`, for which the Potency result was “inactive”.

Turning to `Cc1cc(-c2csc(N)n2)c(C)n1-c1ccccc1`, the Potency was 44.7 µM (active).

Consider `COc1ccc(/C=C(\C#N)C(=O)OCC(=O)N(C)C2CCS(=O)(=O)C2)cc1` (stereo not given), for which the Potency result was “inactive”.

`Cc1ccc(-n2ccc(=O)c(C(=O)O)n2)cc1`: the Potency entry was “inactive”.

`CC(C)c1ccc(NC(=O)C2CCN(c3nc(-c4ccc(C(C)C)cc4)no3)CC2)cc1`: the Potency entry was “inactive”.

With `COCC(C)NS(=O)(=O)c1ccc(N2CCCCS2(=O)=O)cc1` (stereo not given), the Potency result was “inactive”.

For the compound `COC(=O)c1ccc(NC(=S)NN2CCOCC2)cc1`, the Potency result was “inactive”.

For the compound `CCOc1ccccc1C(=O)Nc1ccc(S(=O)(=O)N2CCCCC2c2cccnc2)cc1` (stereo not given), the Potency result is “inactive”.

`COc1cc(C(=O)N(Cc2ccc(C(C)C)cc2)C2CCS(=O)(=O)C2)cc(OC)c1OC` (stereo not given): the Potency entry was “inactive”.

For the compound `Cc1ccc(OCCCC(=O)Nc2ccc(S(=O)(=O)Nc3cc(C)nc(C)n3)cc2)cc1`, the Potency result is “inactive”.

With `Cc1ccn2cc(-c3nonc3C)cc2c1`, the Potency was 56.2 µM (active).

Regarding `CNc1ccc(-c2nc(-c3ccco3)no2)cc1[N+](=O)[O-]`, the Potency entry was “inactive”.

On to `Cc1ccc(S(=O)(=O)NCC(=O)N2CCN(c3ccccn3)CC2)cc1`, for which the Potency result was “inactive”.

`CCN(Cc1ccccc1)C(=O)c1cn(-c2cccc(OC)c2)c(=O)c2ccccc12`: the Potency entry was “inactive”.

For `C=C1c2c(Cl)ccc(O)c2C(O)=C2C(=O)[C@]3(O)C(O)=C(C(N)=O)C(=O)[C@@H](N(C)C)[C@@H]3[C@@H](O)C12` (stereo not given in full), the Potency was 2.82 µM (active).

With `NC(=O)C1=C[C@H](c2csc3ccccc23)C[C@H](OCc2ccc(CO)cc2)O1`, the Potency entry is “inactive”.

With `CCOC(=O)N1CCN(C(=O)C(C)NC(=O)c2ccco2)CC1` (stereo not given), the Potency result is “inactive”.

Consider `CC(=O)Nc1ccc2nc(SCCOc3cc(C)cc(C)c3)sc2c1`, for which the Potency entry was “inactive”.

For `Cn1c(C(=O)Nc2cccc(C(F)(F)F)c2)cc2c(=O)n3ccccc3nc21`, the Potency entry is “inactive”.

In the case of `COc1ccccc1CN1CCC(CNC(=O)c2cnn(-c3cccc(Cl)c3)c2C2CCN(C(=O)OC(C)(C)C)CC2)CC1`, the Potency result is “inactive”.

For the compound `CCN(CC)S(=O)(=O)c1ccc2c(c1)N(CC(=O)NCc1ccccc1)C(=O)CS2`, the Potency entry was “inactive”.

With `CCc1ccc(C(=O)NN=C2CCCCCC2)s1`, the Potency result was “inactive”.

With `Oc1ccc(CNc2ccccc2O)cc1`, the Potency was 44.7 µM (active).

Regarding `CCc1ccc(NC(=O)c2cnc3c(-c4ccccc4)c(C)nn3c2C)cc1`, the Potency result is “inactive”.

As to `CC(C)c1ccc(Nc2ncccc2C#N)cc1`, the Potency result was “inactive”.

In the case of `Cc1ccccc1-n1c(=O)c2ccccc2n(Cc2ccc(F)cc2)c1=O`, the Potency entry was “inactive”.

With `CSc1ccccc1NC(=O)CCS(=O)(=O)c1nc(-c2cccs2)cc(C(F)(F)F)n1`, the Potency result is “inactive”.

Regarding `COc1ccccc1-n1c(C)nc2cc(C(=O)NCc3ccc4c(c3)OCO4)ccc21`, the Potency entry is “inactive”.

Take `O=C(NCc1ccccc1)c1cccc(NC(=O)N2CCSc3ncccc32)c1`: the Potency entry is “inactive”.

Take `CCCC(c1nnnn1C(C)(C)C)N1CCN(Cc2ccccc2)CC1` (stereo not given): the Potency entry is “inactive”.

As for `CC(=O)N(C1=C(Cl)C(=O)c2ccccc2C1=O)c1ccc(C(=O)O)cc1`, the Potency was 28.2 µM (active).

Turning to `CC1CCN(S(=O)(=O)c2ccc3c(ccn3CC(=O)O)c2)CC1`, the Potency entry is “inactive”.

Consider `CCCCOC(=O)/C(C#N)=C/c1ccc(-c2cccc(C(F)(F)F)c2)o1`, for which the Potency entry was “inactive”.

With `CC(=O)N1C(=O)/C(=C2\SC(=S)N(NC(=O)c3ccc(O)cc3)C2=O)c2ccccc21`, the Potency is 39.8 µM (active).

For `CN(CC(=O)Nc1ccccc1F)S(=O)(=O)c1ccc2c(c1)c(=O)n(C)c(=O)n2C`, the Potency result is “inactive”.

As to `CC(=O)Nc1cc(C(=O)NCc2ccc(F)cc2)ccc1Sc1ccc(F)cc1`, the Potency result is “inactive”.

Turning to `Cc1ccc(-c2nn(-c3ccccc3)cc2/C=C2\SC(=S)N(CCCCCC(=O)O)C2=O)o1`, the Potency was 6.31 µM (active).

Regarding `Cc1cc2nc(C)n(CCCNC(=O)Nc3ccccc3)c2cc1C`, the Potency result is “inactive”.

For `CCOc1cc(CNCc2ccccn2)ccc1OCC(=O)NC(C)(C)C`, the Potency was 50.1 µM (active).

For `COC(=O)CCCC1=CC2=CC(=O)C(C)(OC(=O)c3cccs3)C(=O)C2=CN1CC(C)C` (stereo not given), the Potency result is “inactive”.

Take `COc1ccc2c(C)c(CCC(=O)NCc3ccc(OC)c(OC)c3)c(=O)oc2c1`: the Potency entry was “inactive”.

`O=C(c1ccc2c(c1)N(Cc1ccccc1)C(=O)c1ccccc1S2(=O)=O)N1CCC(Cc2ccccc2)CC1`: the Potency result was “inactive”.

In the case of `COC(=O)c1cc(NC(=O)CN2CCN(C(C)=O)CC2)cc(C(=O)OC)c1`, the Potency result is “inactive”.

As to `CCn1ccnc1CN1CCCC(C(=O)c2ccc3c4c(cccc24)CC3)C1` (stereo not given), the Potency was 50.1 µM (active).

Turning to `Cc1cc(C)nc(N/N=C/c2c(C)oc3ccccc23)n1`, the Potency result was “inactive”.

As to `O=C(NCCCn1ccnc1)c1cc(Br)c(Br)s1`, the Potency result is “inactive”.

For `Cc1ccc(CCNC(=O)c2ccc(CS(=O)(=O)Cc3cccc(C)c3)o2)cc1`, the Potency result is “inactive”.

For the compound `COc1cc(C)ccc1OCCSc1nc2ccc(NC(=O)c3ccc(C)cc3)cc2s1`, the Potency result was “inactive”.

Regarding `COC(=O)c1ccc(-c2c(-c3ccccc3)ncc3cc(OC)c(OC)cc23)cc1`, the Potency is 56.2 µM (active).

Regarding `CCOC(=O)c1c(C)n(S(=O)(=O)c2ccc(C)cc2C)c2ccc(NS(=O)(=O)c3ccc(C)cc3C)cc12`, the Potency entry is “inactive”.

Turning to `Cn1c(=O)c2c(SCC(=O)N3CCc4ccccc43)nc(-c3ccc(Cl)cc3)nc2n(C)c1=O`, the Potency result was “inactive”.
